# Laboratory results from PubChem BioAssay (Tox21).
# Records with an inconclusive call do not appear. A number with no mark means an inactive call. The call rests on the fitted dose curve; in most records, active means well fitted activation curve with a large enough effect in the signal ratio in the repeat runs (not every such curve was filed as active); inconclusive means weak or mixed curves; inactive means flat fitted curve, though single readings scatter; the % refers to the signal ratio.
# Test: p53 small molecule agonists, cell-based qHTS assay (AID 1963582)
# Conditions: HCT-116 p53RE-bla reporter, beta-lactamase FRET ratio, 16 h; series mostly up to 66 µM; activation: at the top concentration
# Description: National Center for Advancing Translational Sciences [NCATS]
# Division of Preclinical Innovation [DPI]
# U.S. Environmental Protection Agency [EPA]
# National Institutes of Environmental Health Sciences [NIEHS]
# National Toxicology Program [NTP]
# U.S. Food and Drug Administration [FDA]
# p53, a tumor suppressor protein, is activated following cellular insult, including DNA damage and other cellular stresses. The activation of p53 regulates cell fate by inducing DNA repair, cell cycle arrest, apoptosis, or cellular senescence. The activation of p53, therefore, is a good indicator of DNA damage and other cellular stresses. […] The activation of the reporter gene under culture conditions can be detected by fluorescence intensity. This cell line was used to screen the Tox21 10K compound library in a 1536-well plate format and to identify agonists that activate the p53 signaling pathway.
# Tox21 Assay Protocol Summary:
# The p53RE-bla cells were dispensed at 4,000 cells/5 ul/well in 1536-well black wall/clear bottom plates using a Multidrop dispenser. After the assay plates were incubated at a 37 C/5% CO2 incubator for 5 hours, 23 nL of compounds dissolved in DMSO, positive controls or DMSO only was transferred to the assay plate by a pin tool. The plates were incubated at 37 C for 16 hours. After 1 uL of LiveBLAzerTM B/G FRET substrate was added using a Flying Reagent Dispenser, the plates were incubated at room temperature for 2 hours, and fluorescence intensity was measured by an Envision plate reader.
# On the % scale 0 is the no-effect control and ±100 the full control effect.
row,Structure (SMILES),activation
1,CCCCc1nc(Cl)c(CO)n1Cc1ccc(-c2ccccc2-c2nn[nH]n2)cc1,3.33% [at 30.3 µM]
2,C/C=C(\C)C=O,3.9%
3,NNc1nnc(NN)c2ccccc12,-0.242% [at 30.3 µM]
4,NC(=O)C1(N2CCCCC2)CCN(CCCC(=O)c2ccc(F)cc2)CC1,-0.0564% [at 30.3 µM]
5,CCCOc1ccc(C(=O)OCCN(CC)CC)cc1N,0.763% [at 30.3 µM]
6,O=C(Oc1ccccc1C(=O)O)c1ccccc1O,0.673% [at 30.3 µM]
7,O=CN1CCCCC1,-0.197%
8,Cc1occc1C(=O)Nc1ccc(C(=O)N2CCC(F)(F)/C(=C\C(=O)N3CCC(N4CCCCC4)CC3)c3ccccc32)cc1,-5.15% [at 30.3 µM]
9,OCCCCC(O)CO (stereo not given),1.46%
10,CCNC(=O)NCCCOc1cccc(CN2CCCCC2)c1,1.3% [at 30.3 µM]
11,CCCCCCOC(=O)CCC,1.39%
12,C/C(=N\[Si](C)(C)C)O[Si](C)(C)C,0.411%
13,Cc1ncc(CO)c(C=O)c1O,0.0378% [at 30.3 µM]
14,CN(C)CCCSc1ccccc1NC(=O)/C=C/c1ccccc1,-1.18% [at 30.3 µM]
15,O=C(CCCN1CCC(O)(c2ccc(Br)cc2)CC1)c1ccc(F)cc1,0.113% [at 30.3 µM]
16,CN(C)C(=O)Nc1ccc(Oc2ccc(Cl)cc2)cc1,-2.45%
17,Cc1ccc(C)c(N)c1,-4.93%
18,CC1(c2ccccc2)OC(C(=O)O)=CC1=O (stereo not given),-0.0252% [at 30.3 µM]
19,CC(=O)Nc1ccc(C)cc1C,0.686%
20,CCCOc1ccccc1-c1nc2n[nH]nc2c(=O)[nH]1,-0.877% [at 30.3 µM]

row,Structure (SMILES),activation
1,Cc1[nH]c(=O)c(C#N)cc1-c1ccc2nccn2c1,-3.76% [at 30.3 µM]
2,CCN1CN(CC)CN(CC)C1,5.29%
3,CCOC(=O)c1ccccc1,0.147%
4,CCO[Si](C)(CCCOCC1CO1)OCC (stereo not given),-3.23%
5,Cc1ccc2oc(CN(Cc3ccccc3)C(=O)Nc3c(F)cc(F)cc3F)c(-c3ccc(Cl)cc3)c2c1,-0.935%
6,Cc1nc2ccc(Cl)cc2[nH]1,1.21%
7,CCN(CC)C(=O)Nc1ccc(OCC(O)CNC(C)(C)C)c(C(C)=O)c1 (stereo not given),0.0882% [at 30.3 µM]
8,CCC1CO1 (stereo not given),5.5%
9,C=C(C)C1CC=C(C)C(O)C1 (stereo not given),3.83%
10,Cc1c(N)cccc1Cl,-3.13%
11,CN(C)CCN(Cc1ccsc1)c1ccccn1,-1.99% [at 30.3 µM]
12,OC[C@H](Cc1cccc(O)c1)[C@H](CO)Cc1cccc(O)c1,-8.24%
13,CC(C(O)c1ccc(O)cc1)N1CCC(Cc2ccccc2)CC1 (stereo not given),-3.16% [at 30.3 µM]
14,C=COC(=O)C(C)(CC)CCC(C)C (stereo not given),-2.85%
15,CS(=O)(=O)c1ccc(-c2cn3ccccc3n2)cc1,1.29% [at 30.3 µM]
16,CN1[C@@H]2CC[C@H]1CC(OC(=O)c1c[nH]c3ccccc13)C2 (stereo not given in full),1.34% [at 30.3 µM]
17,CC[C@H](NC(=O)c1cc(F)ccc1NS(=O)(=O)c1cccc2cccnc12)c1ccccc1,-5.03%
18,SCCCCCCCCS,-2.73%
19,CC(=O)OCC(C)C,-2.29%
20,CCn1cc(C(=O)O)c(=O)c2cc(F)c(N3CCNC(C)C3)c(F)c21 (stereo not given),-0.29% [at 30.3 µM]
